According to PubChem BioAssay (NCI):
The panel holds about 79,000 compounds, 15% with a hit somewhere; the sample as a whole holds those more often. No stated cut-off is given here; in the data, active means growth inhibition above about 70%; inactive means the rest.

What was measured:
[1] = NCI Yeast Anticancer Drug Screen. Data for the rad50 strain (AID 155);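 further: 0% = growth of vehicle-only cultures of the same strain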; conditions: S. cerevisiae rad50 strain growth inhibition; at 50.0 µM; hits give high values
Method in brief: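 Compounds were tested on a yeast strain with an engineered DNA damage repair alteration; the reported value is growth inhibition normalised to vehicle treatment.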

[2] = NCI Yeast Anticancer Drug Screen. Data for the mec2-1 strain (AID 157); conditions: S. cerevisiae mec2-1 strain, at 50.0 µM, hits give high values
Method in brief: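 Growth inhibition is read against vehicle-treated controls after compound exposure of the mec2-1 yeast strain, which is defective in DNA damage repair or cell cycle control.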

[3] = NCI Yeast Anticancer Drug Screen. Data for the cln2 rad14 strain (AID 165);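 further: 0% = growth equal to vehicle treated cultures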; conditions: S. cerevisiae cln2 rad14 strain, at 50.0 µM, hits give high values
Method in brief: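 Growth inhibition, relative to vehicle-treated controls, is the read-out. The test organism is a yeast strain with defined genetic alterations, cln2 rad14.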

[4] = NCI Yeast Anticancer Drug Screen. Data for the bub3 strain (AID 167); conditions: S. cerevisiae bub3 mutant strain, at 50.0 µM, hits give high values
Method in brief: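 Growth of a checkpoint-deficient yeast mutant is measured after compound exposure. Values represent inhibition relative to vehicle.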

[5] = NCI Yeast Anticancer Drug Screen. Data for the mlh1 rad18 strain (AID 175); conditions: S. cerevisiae mlh1 rad18 strain growth inhibition; at 50.0 µM; hits give high values
Method in brief: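 Cells of a genetically altered yeast strain, deficient in DNA damage repair, were treated with compound. Their growth was then compared with that of vehicle-treated cultures to give inhibition.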

[6] = NCI Yeast Anticancer Drug Screen. Data for the sgs1 mgt1 strain (AID 161);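 further: 0% = growth of cultures given vehicle only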; conditions: S. cerevisiae sgs1 mgt1 strain, at 50.0 µM, hits give high values
Method in brief: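 Yeast cells carrying a defined DNA-repair defect were exposed to test compounds. Growth inhibition was measured relative to vehicle-treated controls.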

Measured: growth inhibition

O=[n+]1ccn([O-])c2ccccc21
inactive: [1] 11.3% | [2] 8.45% | [3] -52.2% | [4] -8.1% | [5] 20.6%

C=C(OC(C)=O)c1ccccc1
inactive: [1] 6.45% | [2] -12.4% | [3] -7.25% | [4] 28.3% | [5] 0.05%

O=C(CCl)Nc1ccccc1SCc1cc(Cl)cc2c1OCOC2
inactive: [1] -5.7% | [2] -16.4% | [3] 22.9% | [4] 13.6% | [5] -8.9%

COC(=O)c1ccc([N+](=O)[O-])c(C)c1
inactive: [1] -33.2% | [2] -30.9% | [3] -9.9% | [4] -25.1% | [5] -27.6%

CCOc1ccc(C(=O)O)cc1
inactive: [1] 34.8% | [2] -12.8% | [3] 4.85% | [4] 8.2% | [5] 31.1%

CCCCCCCCCCCCCC/C=C\C(CC(=O)O)C(=O)O (stereo not drawn)
inactive: [1] 4.6% | [6] 6.1% | [3] -32.6% | [4] -28.4% | [5] -19.2%

CCNC(=O)Oc1ccc[nH]c1=O
inactive: [1] -7.65% | [2] -10.8% | [3] -15.9% | [4] -2.2% | [5] -47.8%

Oc1cccc(CNC2CCCCC2)c1
inactive: [1] 3.5% | [6] -0.6% | [3] 10.2% | [5] 9.15%

O=C(c1ccccc1)c1ccc(-c2ccc(O)cc2)cc1
inactive: [1] 37.7% | [6] 24.9% | [3] -44.3% | [4] 57.1% | [5] -8%

O=C(O)c1ccc(OCc2ccccc2)cc1
inactive: [1] 12.6% | [6] 38% | [3] -1.85% | [4] -28.1% | [5] 19.9%

C/C(O)=C(/C=N/C(=S)Nc1ccccc1)C(=O)Nc1ccccc1C
inactive: [1] 25.9% | [6] 40.3% | [3] -4.5% | [4] 27.7% | [5] 24.9%

S=c1nc(-c2ccccn2)c(-c2ccccn2)n[nH]1
inactive: [1] -11% | [6] -1.2% | [3] 11% | [4] -21.8% | [5] -53.7%

CCOS(=O)(=O)c1ccc([N+](=O)[O-])cc1
inactive: [1] 7.35% | [6] 4.5% | [3] 5.15% | [5] 5.8%

CCNc1ccc2ccccc2c1N=Nc1ccc(N=Nc2ccccc2)cc1
inactive: [1] -12.4% | [3] 9.75% | [4] -12.7% | [5] -8.55%

Nc1ncnc(Nc2ccc(C(F)(F)F)cc2)n1
inactive: [1] 44% | [6] 1.35% | [3] 13.2% | [4] 25.6% | [5] 17.9%

Clc1cccc(Cl)c1CSc1nc2ccccc2n2cccc12
inactive: [1] -13.3% | [6] 5.2% | [3] 17.6% | [4] -29.9% | [5] -19%

N#CCCN1C(=O)CCC1C(=O)O (stereo not drawn)
inactive: [1] 7.75% | [6] 10.1% | [3] -6.15% | [4] -3.1% | [5] 13.3%

Cc1ccc(C)c(CCO)c1
inactive: [1] -22.1% | [6] -30.5% | [4] -21.4% | [5] -7.3%

O=S(=O)(O)C(C(I)I)S(=O)(=O)O
inactive: [1] -0.15% | [3] -34.5% | [4] -6.85% | [5] -7.6%

C=CCc1cc(OC)c(O)c(OC)c1
inactive: [1] 1.95% | [6] -14.2% | [3] -7.55% | [4] 0.75% | [5] -0.6%

CCOC(=O)CNC
inactive: [1] 3.55% | [6] -12.7% | [3] -4.5% | [5] -10.9%

COC(CCCl)c1ccc(Cl)cc1 (stereo not drawn)
inactive: [1] 4.7% | [6] -10.8% | [3] -4.5% | [4] -5.35% | [5] 26.8%

NC(=S)N/N=C/c1ccc(Cl)cc1
inactive: [1] 47.5% | [6] 41.5% | [3] 13.4% | [4] 22.9% | [5] 46.9%

CCCCCCCCCCCCCCCCOc1ccccc1NC(=O)CC(C)=O
inactive: [1] -8.7% | [6] -9.1% | [3] -5.85% | [4] -5.3% | [5] -3.95%

C/C(=N\N=C(/C)c1cccc([N+](=O)[O-])c1)c1cccc([N+](=O)[O-])c1
inactive: [1] -5.75% | [6] 17.5% | [3] -10.3% | [4] 16.4% | [5] -7.7%

COc1cccc(C(=O)O)c1OC
inactive: [1] 11.2% | [6] 6.55% | [3] 3.75% | [4] -5.35% | [5] 0%

COc1cc(C(=O)O)c(O)c(C(C)(C)C)c1
inactive: [1] 19.4% | [3] -2.45% | [4] 5.4% | [5] 8.5%

Cc1nc(C)c(C(=O)O)cc1C(=O)O
inactive: [1] -8.9% | [6] 9.15% | [3] 2.85% | [4] 21.4% | [5] 4%

CCC(C)c1c(N)n(S(=O)(=O)c2ccc(C)cc2)oc1=O (stereo not drawn)
inactive: [1] -25.2% | [6] 6.4% | [3] -25% | [4] 16.6% | [5] -3.45%

CCOC(=O)c1ccc(NC(=O)Nc2nccs2)cc1
inactive: [1] -2.95% | [6] 29.4% | [3] 11.2% | [4] -12.4% | [5] 6.1%

Nc1nc(Cl)cc(Cl)n1
inactive: [1] 6.65% | [6] 0% | [3] 5.05% | [4] 2.85% | [5] 3.25%

O=C(O)Cc1ccc(Cl)cc1
inactive: [1] 22.2% | [6] 29% | [3] 3.65% | [4] -25.2% | [5] 0%

CCOC(=O)CSCCC#N
inactive: [1] 2.85% | [3] -7.9% | [4] 1.75% | [5] 0.65%

Cc1[nH]n(-c2ccccc2)c(=O)c1C=NC(=S)C(N)=S
inactive: [1] -24.4% | [3] -19.1% | [4] -54.4% | [5] -20.5%

c1ccc2[nH]c(Cc3nc4ccccc4[nH]3)nc2c1
inactive: [1] 48% | [6] 50.4% | [3] 7.65% | [4] 35% | [5] 10.2%

Cc1cc(C(=O)NN)c(C#N)c(=O)[nH]1
inactive: [1] 2.2% | [3] -17.5% | [4] 2.6% | [5] -0.5%

O=c1cc(C(F)(F)F)[nH]c(=S)[nH]1
inactive: [1] -21.9% | [6] -15.8% | [3] -20.9% | [4] -24.8% | [5] -26.2%

N#C/C(=C\c1ccc2c(c1)OCO2)c1ccccc1
inactive: [1] 10.4% | [6] 3.15% | [3] 10.2% | [4] 1.95% | [5] 24.1%

CC(=O)c1cccc(NS(=O)(=O)c2ccc(C)cc2)c1
inactive: [1] -4.85% | [6] -18.1% | [3] -36.7% | [4] -7.9% | [5] 35.9%

CCOC(=O)c1c(C)[nH]c(C)c1C=O
inactive: [1] 16.6% | [6] 3.15% | [3] -1.15% | [4] 52.5% | [5] 3.9%

CC(C)C(=O)OCCOc1ccc(C(C)(C)C)cc1
inactive: [1] 6.35% | [6] 6.9% | [3] -5.2% | [4] 15% | [5] 13.7%

Oc1cccnc1CN1CCCC1
inactive: [1] 1.15% | [6] 2.3% | [3] 1.7% | [4] -5.8% | [5] 18.4%

O=S(Cc1ccccc1)/C(=C/NC(=S)Nc1ccccc1)c1ccccc1 (stereo not drawn)
inactive: [1] -26.7% | [6] -40.1% | [3] -0.95% | [4] -16.9% | [5] -7.15%

CCOC(OCC)C(=O)c1ccccc1
inactive: [1] -0.5% | [6] -4.1% | [4] 6.25% | [5] 25.1%

CNc1ccccc1C(=O)N/N=C/C=C/c1ccccc1
inactive: [1] 31.6% | [6] 31.1% | [3] 2.65% | [5] 14.5%
